Drawing on article PMC7862700, “An all-to-all approach to the identification of sequence-specific readers for epigenetic DNA modifications on cytosine”, this text covers binding signal for 1 sequence.

Assay in all cases: DAPPL (digital affinity profiling via proximity ligation, sequencing); 10 mM Tris-HCl pH 7.5, 50 mM NaCl, 1 mM DTT, 4% glycerol, room temperature, 30 min; GST-TFs on glutathione beads, 16-mer random dsDNA library, 0.1% formaldehyde crosslink after washing; high values mean tight binding
For one assay, the target named is T1, FEV (Homo sapiens, UniProt Q99581 1-238).
T1 sequence: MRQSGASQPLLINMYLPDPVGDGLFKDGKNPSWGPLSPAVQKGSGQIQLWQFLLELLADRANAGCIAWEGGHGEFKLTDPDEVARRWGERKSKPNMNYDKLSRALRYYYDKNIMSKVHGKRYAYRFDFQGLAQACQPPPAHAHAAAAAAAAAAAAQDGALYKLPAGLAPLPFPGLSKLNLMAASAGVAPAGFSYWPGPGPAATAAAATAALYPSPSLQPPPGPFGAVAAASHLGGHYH
The conditions noted are these: protein: recombinant; tags: N-terminal GST; dsDNA, one strand shown. The procedure, abridged:
(§1)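 Human transcription factors carrying a GST fusion were produced in yeast, bound to glutathione beads, tagged with DNA barcodes and pooled together with a tag-only sample. Each pool was held with 200 nmole of a random double-stranded 16-mer DNA library in Tris/NaCl/DTT/glycerol buffer for 30 min at room temperature, then washed, crosslinked in 0.1% formaldehyde, proximity-ligated with BsaI/T4 ligase (1 h, 37 °C), PCR-amplified and sequenced on an Illumina NextSeq500. Binding signal is the read frequency of each hexamer for a given factor divided by its frequency in the tag-only sample.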

The target of another assay is ETV5 (Homo sapiens, UniProt P41161 1-510). Particulars: protein: recombinant; tags: N-terminal GST; dsDNA, one strand shown. The procedure, abridged:
as §1

The target in another assay is HSF1 (Homo sapiens, UniProt Q00613 1-529). Particulars: protein: recombinant; tags: N-terminal GST; chain copies: 3; dsDNA, one strand shown. In short, it runs like this:
as §1

A further assay addresses T2, SPIC (Homo sapiens, UniProt Q8N5J4 1-248).
T2 sequence: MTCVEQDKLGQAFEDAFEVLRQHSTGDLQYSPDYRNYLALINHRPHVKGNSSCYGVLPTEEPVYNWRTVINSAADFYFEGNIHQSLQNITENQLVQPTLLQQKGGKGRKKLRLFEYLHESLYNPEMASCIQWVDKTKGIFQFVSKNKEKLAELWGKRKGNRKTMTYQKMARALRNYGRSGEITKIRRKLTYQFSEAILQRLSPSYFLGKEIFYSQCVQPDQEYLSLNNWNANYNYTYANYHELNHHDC
Particulars: protein: recombinant; tags: N-terminal GST; dsDNA, one strand shown. The procedure, abridged:
as §1

The target of a further assay is ELF4 (Homo sapiens, UniProt Q99607 1-663). The conditions noted are these: protein: recombinant; tags: N-terminal GST; dsDNA, one strand shown. The procedure, abridged: as §1
Chain of ELF4 (Q99607 whole entry): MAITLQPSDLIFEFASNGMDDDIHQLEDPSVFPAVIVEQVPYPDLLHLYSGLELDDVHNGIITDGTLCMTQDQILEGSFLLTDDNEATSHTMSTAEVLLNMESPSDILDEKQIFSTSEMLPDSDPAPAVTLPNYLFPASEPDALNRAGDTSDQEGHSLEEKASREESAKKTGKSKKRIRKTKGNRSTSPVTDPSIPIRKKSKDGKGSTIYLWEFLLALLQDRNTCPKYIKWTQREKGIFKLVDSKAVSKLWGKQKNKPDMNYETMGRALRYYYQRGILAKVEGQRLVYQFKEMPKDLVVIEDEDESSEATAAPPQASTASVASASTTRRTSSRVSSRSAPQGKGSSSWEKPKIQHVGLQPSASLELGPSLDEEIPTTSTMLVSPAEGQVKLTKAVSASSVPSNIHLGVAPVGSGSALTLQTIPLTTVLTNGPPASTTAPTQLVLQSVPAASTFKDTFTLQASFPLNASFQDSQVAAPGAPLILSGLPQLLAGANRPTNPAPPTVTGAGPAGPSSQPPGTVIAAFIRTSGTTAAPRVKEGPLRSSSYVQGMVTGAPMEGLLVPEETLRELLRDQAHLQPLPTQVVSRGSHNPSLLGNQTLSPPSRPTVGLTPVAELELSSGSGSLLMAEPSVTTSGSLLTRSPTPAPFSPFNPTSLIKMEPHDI
For another assay, the target named is T3, ELK4 (Homo sapiens, UniProt P28324-2 1-405).
T3 sequence: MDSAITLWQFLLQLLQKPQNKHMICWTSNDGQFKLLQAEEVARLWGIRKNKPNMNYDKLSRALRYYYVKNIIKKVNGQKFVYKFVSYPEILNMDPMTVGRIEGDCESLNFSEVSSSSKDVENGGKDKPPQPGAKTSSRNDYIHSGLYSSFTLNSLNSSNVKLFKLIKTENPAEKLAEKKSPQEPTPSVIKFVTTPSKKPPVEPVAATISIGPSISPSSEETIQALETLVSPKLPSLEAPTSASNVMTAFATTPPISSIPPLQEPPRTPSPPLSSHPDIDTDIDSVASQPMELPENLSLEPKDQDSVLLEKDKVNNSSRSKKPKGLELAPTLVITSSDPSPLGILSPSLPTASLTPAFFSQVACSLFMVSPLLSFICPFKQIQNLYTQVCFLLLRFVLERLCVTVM
Particulars: protein: recombinant; tags: N-terminal GST; dsDNA, one strand shown. In short, it runs like this:
as §1

Another assay concerns the target T4, ETV2 (Homo sapiens, UniProt O00321 1-342).
T4 sequence: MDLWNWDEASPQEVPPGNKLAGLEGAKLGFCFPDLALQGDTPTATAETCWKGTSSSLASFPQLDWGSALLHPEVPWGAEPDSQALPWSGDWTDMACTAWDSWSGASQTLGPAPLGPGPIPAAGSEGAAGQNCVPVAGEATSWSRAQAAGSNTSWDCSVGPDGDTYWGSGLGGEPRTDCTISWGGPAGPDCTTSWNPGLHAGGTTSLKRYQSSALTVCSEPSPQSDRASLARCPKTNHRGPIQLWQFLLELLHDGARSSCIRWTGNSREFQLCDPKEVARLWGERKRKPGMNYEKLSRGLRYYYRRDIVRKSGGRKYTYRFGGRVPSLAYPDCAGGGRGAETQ
Particulars: protein: recombinant; tags: N-terminal GST; dsDNA, one strand shown. In short, it runs like this: as §1

The target of the next assay is T5, ELF3 (Homo sapiens, UniProt P78545 1-371).
T5 sequence: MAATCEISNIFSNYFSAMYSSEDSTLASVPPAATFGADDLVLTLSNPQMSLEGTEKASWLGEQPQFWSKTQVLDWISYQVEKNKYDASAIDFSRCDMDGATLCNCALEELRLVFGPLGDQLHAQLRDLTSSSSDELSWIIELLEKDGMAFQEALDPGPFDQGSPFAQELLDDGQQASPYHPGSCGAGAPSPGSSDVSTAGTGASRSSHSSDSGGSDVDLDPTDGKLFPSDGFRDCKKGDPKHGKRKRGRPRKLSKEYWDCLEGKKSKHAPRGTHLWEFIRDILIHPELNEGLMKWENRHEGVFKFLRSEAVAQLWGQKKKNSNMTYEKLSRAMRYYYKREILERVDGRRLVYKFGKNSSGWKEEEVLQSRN
The conditions noted are these: protein: recombinant; tags: N-terminal GST; dsDNA, one strand shown. The procedure, abridged: as §1

A further assay deals with CRX (Homo sapiens, UniProt O43186 1-299). Particulars: protein: recombinant; tags: N-terminal GST; dsDNA, one strand shown. In short, it runs like this: as §1
Chain of CRX (O43186 whole entry): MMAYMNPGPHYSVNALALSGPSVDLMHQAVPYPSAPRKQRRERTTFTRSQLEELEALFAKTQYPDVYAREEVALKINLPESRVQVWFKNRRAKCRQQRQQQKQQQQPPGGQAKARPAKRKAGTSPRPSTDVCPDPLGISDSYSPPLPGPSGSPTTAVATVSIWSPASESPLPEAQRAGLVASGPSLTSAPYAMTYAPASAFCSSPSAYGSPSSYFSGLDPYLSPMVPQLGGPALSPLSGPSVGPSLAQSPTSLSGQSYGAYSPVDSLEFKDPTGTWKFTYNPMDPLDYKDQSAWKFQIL
The next assay has as its target ETV1 (Homo sapiens, UniProt P50549 1-477). The conditions noted are these: protein: recombinant; tags: N-terminal GST; dsDNA, one strand shown. In short, it runs like this:
as §1

The target in a further assay is T6, ERF (Homo sapiens, UniProt P50548 1-548).
T6 sequence: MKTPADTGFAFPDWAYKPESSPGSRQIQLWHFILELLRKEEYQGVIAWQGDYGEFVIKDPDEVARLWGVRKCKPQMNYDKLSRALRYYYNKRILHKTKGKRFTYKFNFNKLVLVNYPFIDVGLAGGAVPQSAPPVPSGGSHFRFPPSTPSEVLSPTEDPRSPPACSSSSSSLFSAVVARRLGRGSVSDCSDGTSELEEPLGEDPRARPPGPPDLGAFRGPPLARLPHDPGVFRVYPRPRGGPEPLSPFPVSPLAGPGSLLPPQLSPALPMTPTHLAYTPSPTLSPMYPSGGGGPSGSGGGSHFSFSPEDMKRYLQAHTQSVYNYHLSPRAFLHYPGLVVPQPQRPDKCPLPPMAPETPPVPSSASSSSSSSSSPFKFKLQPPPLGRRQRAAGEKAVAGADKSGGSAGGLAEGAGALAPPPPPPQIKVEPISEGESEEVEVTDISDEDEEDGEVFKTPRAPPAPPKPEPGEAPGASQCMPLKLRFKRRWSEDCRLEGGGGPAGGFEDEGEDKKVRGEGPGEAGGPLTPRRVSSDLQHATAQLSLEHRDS
Particulars: protein: recombinant; tags: N-terminal GST; dsDNA, one strand shown. The procedure, abridged:
as §1

For the next assay, the target named is T7, ETV3L (Homo sapiens, UniProt Q6ZN32 1-361).
T7 sequence: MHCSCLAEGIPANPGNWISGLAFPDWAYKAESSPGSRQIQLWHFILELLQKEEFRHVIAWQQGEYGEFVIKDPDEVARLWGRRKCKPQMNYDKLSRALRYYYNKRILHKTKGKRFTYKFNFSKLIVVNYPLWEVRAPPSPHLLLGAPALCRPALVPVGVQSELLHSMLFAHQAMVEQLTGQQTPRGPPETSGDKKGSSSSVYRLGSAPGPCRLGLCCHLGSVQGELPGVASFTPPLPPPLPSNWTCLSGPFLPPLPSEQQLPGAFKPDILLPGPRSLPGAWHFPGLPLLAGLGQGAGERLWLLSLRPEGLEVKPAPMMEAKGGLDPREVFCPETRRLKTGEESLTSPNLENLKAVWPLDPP
The conditions noted are these: protein: recombinant; tags: N-terminal GST; dsDNA, one strand shown. The procedure, abridged: as §1

In the next assay the target is T8, ETS2 (Homo sapiens, UniProt P15036 1-469).
T8 sequence: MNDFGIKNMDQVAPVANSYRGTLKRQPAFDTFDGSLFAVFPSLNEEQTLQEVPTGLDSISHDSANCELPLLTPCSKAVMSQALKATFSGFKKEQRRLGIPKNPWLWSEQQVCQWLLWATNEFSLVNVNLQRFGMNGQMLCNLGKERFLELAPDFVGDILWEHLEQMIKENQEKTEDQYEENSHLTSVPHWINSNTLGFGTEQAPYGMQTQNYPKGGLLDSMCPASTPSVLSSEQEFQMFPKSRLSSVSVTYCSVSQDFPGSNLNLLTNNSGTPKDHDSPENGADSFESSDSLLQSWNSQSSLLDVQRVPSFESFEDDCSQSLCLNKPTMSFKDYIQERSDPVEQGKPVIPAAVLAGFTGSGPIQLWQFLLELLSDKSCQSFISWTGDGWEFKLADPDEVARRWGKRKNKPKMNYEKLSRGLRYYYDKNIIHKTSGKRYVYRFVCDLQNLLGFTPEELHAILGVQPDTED
Particulars: protein: recombinant; tags: N-terminal GST; dsDNA, one strand shown. The procedure, abridged:
as §1

Another assay addresses T9, SPDEF (Homo sapiens, UniProt O95238 1-335).
T9 sequence: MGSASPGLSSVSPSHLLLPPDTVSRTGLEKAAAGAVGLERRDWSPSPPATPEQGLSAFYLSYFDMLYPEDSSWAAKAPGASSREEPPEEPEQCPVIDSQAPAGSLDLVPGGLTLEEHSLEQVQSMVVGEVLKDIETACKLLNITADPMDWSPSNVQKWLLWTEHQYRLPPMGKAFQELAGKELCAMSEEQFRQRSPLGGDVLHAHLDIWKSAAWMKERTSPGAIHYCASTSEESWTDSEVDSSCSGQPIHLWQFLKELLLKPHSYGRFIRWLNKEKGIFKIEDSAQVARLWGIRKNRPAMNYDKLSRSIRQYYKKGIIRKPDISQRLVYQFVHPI
The conditions noted are these: protein: recombinant; tags: N-terminal GST; dsDNA, one strand shown. The procedure, abridged:
as §1

The next assay deals with T10, ETV7 (Homo sapiens, UniProt Q9Y603 1-341).
T10 sequence: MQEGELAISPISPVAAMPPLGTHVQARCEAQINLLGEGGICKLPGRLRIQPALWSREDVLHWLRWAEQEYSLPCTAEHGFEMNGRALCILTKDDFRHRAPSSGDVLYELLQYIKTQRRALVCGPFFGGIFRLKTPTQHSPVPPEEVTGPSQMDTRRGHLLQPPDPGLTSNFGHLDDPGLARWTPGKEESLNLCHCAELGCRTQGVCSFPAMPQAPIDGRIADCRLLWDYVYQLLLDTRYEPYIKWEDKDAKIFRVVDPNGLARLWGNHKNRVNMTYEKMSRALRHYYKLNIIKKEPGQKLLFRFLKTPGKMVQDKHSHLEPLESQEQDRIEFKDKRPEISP
Particulars: protein: recombinant; tags: N-terminal GST; dsDNA, one strand shown. The procedure, abridged: as §1

The target in a further assay is T11, ELF5 (Homo sapiens, UniProt Q9UKW6-2 1-255).
T11 sequence: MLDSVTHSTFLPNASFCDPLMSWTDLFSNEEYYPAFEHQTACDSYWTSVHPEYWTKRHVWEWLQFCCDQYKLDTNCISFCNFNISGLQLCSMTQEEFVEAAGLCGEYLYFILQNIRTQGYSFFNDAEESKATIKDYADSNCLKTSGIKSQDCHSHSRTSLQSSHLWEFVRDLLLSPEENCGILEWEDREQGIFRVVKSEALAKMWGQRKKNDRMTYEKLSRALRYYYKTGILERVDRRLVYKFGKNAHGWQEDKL
Particulars: protein: recombinant; tags: N-terminal GST; dsDNA, one strand shown. In short, it runs like this: as §1

A further assay concerns the target T12, ETV3 (Homo sapiens, UniProt P41162-2 1-143).
T12 sequence: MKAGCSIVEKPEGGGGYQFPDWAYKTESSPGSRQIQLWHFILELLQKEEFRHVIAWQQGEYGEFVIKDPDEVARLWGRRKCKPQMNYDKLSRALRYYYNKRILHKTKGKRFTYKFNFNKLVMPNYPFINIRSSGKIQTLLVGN
Particulars: protein: recombinant; tags: N-terminal GST; dsDNA, one strand shown. In short, it runs like this:
as §1

In a further assay the target is ETV6 (Homo sapiens, UniProt P41212 1-452). The conditions noted are these: protein: recombinant; tags: N-terminal GST; dsDNA, one strand shown. The procedure, abridged: as §1
Chain of ETV6 (P41212 whole entry): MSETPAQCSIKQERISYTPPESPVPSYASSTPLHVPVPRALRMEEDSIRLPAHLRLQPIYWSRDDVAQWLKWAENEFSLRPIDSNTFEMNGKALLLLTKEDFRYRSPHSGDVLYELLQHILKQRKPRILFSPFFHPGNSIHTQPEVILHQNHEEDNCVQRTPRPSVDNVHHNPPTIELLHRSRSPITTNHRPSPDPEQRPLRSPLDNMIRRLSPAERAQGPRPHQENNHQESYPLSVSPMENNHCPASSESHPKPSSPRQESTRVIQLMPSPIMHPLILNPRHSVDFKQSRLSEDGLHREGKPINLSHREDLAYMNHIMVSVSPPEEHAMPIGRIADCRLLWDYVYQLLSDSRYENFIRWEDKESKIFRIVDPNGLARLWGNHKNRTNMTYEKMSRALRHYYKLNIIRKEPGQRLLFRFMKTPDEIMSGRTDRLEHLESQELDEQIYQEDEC

Chain of HSF1 (Q00613 whole entry): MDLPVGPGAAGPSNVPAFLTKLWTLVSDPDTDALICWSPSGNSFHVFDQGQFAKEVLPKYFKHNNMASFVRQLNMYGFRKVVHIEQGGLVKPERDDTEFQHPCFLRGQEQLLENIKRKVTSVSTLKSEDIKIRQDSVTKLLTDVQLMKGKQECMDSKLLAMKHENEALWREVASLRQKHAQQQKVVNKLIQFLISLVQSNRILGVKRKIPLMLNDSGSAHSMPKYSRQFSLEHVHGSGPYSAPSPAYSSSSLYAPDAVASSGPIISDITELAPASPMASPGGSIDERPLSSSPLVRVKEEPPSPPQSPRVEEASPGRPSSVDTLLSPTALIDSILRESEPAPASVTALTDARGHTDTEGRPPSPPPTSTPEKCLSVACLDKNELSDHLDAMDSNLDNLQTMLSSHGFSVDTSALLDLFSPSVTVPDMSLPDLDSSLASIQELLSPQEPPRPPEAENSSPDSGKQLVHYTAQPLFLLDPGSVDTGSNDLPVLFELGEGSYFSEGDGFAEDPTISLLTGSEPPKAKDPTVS
Chain of ETV1 (P50549 whole entry): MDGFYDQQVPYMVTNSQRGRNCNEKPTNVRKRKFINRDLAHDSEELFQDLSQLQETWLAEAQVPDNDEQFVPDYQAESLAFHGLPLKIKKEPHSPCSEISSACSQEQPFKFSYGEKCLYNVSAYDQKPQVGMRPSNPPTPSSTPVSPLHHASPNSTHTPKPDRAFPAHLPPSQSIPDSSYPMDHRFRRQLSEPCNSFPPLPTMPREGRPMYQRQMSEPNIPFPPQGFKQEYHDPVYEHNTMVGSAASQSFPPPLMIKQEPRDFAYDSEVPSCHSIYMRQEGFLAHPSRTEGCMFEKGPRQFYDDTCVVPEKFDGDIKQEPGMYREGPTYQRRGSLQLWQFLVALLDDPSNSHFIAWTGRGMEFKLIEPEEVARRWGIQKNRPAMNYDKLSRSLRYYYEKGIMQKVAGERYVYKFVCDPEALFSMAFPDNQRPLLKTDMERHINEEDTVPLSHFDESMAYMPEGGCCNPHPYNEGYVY
Chain of ETV5 (P41161 whole entry): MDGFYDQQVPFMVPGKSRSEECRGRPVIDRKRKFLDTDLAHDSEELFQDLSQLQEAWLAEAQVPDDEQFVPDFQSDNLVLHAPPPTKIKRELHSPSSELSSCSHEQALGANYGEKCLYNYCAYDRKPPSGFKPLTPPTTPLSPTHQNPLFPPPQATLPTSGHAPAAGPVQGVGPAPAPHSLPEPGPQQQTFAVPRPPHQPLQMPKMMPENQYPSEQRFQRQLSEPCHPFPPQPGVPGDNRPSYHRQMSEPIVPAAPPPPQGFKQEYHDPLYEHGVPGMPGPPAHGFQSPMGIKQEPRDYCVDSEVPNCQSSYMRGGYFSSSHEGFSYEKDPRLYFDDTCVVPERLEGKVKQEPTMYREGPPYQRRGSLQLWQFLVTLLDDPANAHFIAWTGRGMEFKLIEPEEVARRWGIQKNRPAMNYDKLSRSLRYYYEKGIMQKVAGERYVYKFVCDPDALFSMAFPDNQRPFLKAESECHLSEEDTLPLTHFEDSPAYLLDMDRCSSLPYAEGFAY

On to TTTGAT, for which the binding signal was 1.17 fold enrichment (6-mer frequency, TF over GST control) with FEV; 1.23 fold enrichment (6-mer frequency, TF over GST control) with ETV5; 1.37 fold enrichment (6-mer frequency, TF over GST control) in the assay with HSF1; 1.26 fold enrichment (6-mer frequency, TF over GST control) in the assay with SPIC; 1.22 fold enrichment (6-mer frequency, TF over GST control) with ELF4; 1.2 fold enrichment (6-mer frequency, TF over GST control) with ELK4. For the same sequence, the binding signal was 1.22 fold enrichment (6-mer frequency, TF over GST control) in the assay with ETV2; 1.18 fold enrichment (6-mer frequency, TF over GST control) in the assay with ELF3; 1.6 fold enrichment (6-mer frequency, TF over GST control) with CRX; 1.25 fold enrichment (6-mer frequency, TF over GST control) with ETV1; 1.21 fold enrichment (6-mer frequency, TF over GST control) with ERF; 1.28 fold enrichment (6-mer frequency, TF over GST control) with ETV3L. Also, the binding signal with ETS2 was 1.26 fold enrichment (6-mer frequency, TF over GST control); with SPDEF, 1.12 fold enrichment (6-mer frequency, TF over GST control); in the assay with ETV7, 1.28 fold enrichment (6-mer frequency, TF over GST control); in the assay with ELF5, 1.26 fold enrichment (6-mer frequency, TF over GST control); in the assay with ETV3, 1.32 fold enrichment (6-mer frequency, TF over GST control); with ETV6, 1.26 fold enrichment (6-mer frequency, TF over GST control).
